The whole screen tested about 3,200 compounds, of which about 300 (9.4%) showed activity. The sample as a whole holds a higher share of actives than the screen did.
System: A673/TR/shEF
Assay: cell viability (LOESS-normalised, relative to median of negative controls) (log2 ratio); higher = more viable cells (less compound effect), active = hit call of the paper (over 3 MAD below the median)
Conditions: treatment time: 72 h
Method in brief: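 For three days, A673/TR/shEF Ewing sarcoma cells in 384-well plates (1,500 per well) were treated with library compounds at two or more concentrations or with DMSO controls, after doxycycline had been added or withheld 24 h beforehand to induce EWS-FLI1 shRNA knockdown. Viability was read by CellTiter-Glo luminescence on an Envision reader. The data were LOESS-corrected per plate, divided by the median of negative controls and log2-transformed.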

[1] = 0.25 µM, library screen: screen1, EWS-FLI1 expression: high (no doxycycline)
[2] = 0.25 µM, library screen: screen1, EWS-FLI1 expression: low (doxycycline-induced shRNA knockdown)
[3] = 0.25 µM, library screen: screen2, EWS-FLI1 expression: high (no doxycycline)
[4] = 0.25 µM, library screen: screen2, EWS-FLI1 expression: low (doxycycline-induced shRNA knockdown)
[5] = 2.5 µM, library screen: screen1, EWS-FLI1 expression: high (no doxycycline)
[6] = 2.5 µM, library screen: screen1, EWS-FLI1 expression: low (doxycycline-induced shRNA knockdown)
[7] = 2.5 µM, library screen: screen2, EWS-FLI1 expression: high (no doxycycline)
[8] = 2.5 µM, library screen: screen2, EWS-FLI1 expression: low (doxycycline-induced shRNA knockdown)
[9] = 0.103 µM, library screen: screen3, EWS-FLI1 expression: high (no doxycycline)
[10] = 0.103 µM, library screen: screen3, EWS-FLI1 expression: low (doxycycline-induced shRNA knockdown)
[11] = 0.308 µM, library screen: screen3, EWS-FLI1 expression: high (no doxycycline)
[12] = 0.308 µM, library screen: screen3, EWS-FLI1 expression: low (doxycycline-induced shRNA knockdown)
[13] = 0.926 µM, library screen: screen3, EWS-FLI1 expression: high (no doxycycline)
[14] = 0.926 µM, library screen: screen3, EWS-FLI1 expression: low (doxycycline-induced shRNA knockdown)
[15] = 2.8 µM, library screen: screen3, EWS-FLI1 expression: high (no doxycycline)
[16] = 2.8 µM, library screen: screen3, EWS-FLI1 expression: low (doxycycline-induced shRNA knockdown)
[17] = 8.3 µM, library screen: screen3, EWS-FLI1 expression: high (no doxycycline)
[18] = 8.3 µM, library screen: screen3, EWS-FLI1 expression: low (doxycycline-induced shRNA knockdown)
[19] = 25 µM, library screen: screen3, EWS-FLI1 expression: high (no doxycycline)
[20] = 25 µM, library screen: screen3, EWS-FLI1 expression: low (doxycycline-induced shRNA knockdown)

Measured: cell viability (log2)

NC[C@@H]1O[C@H](O[C@@H]2[C@@H](CO)OC(O[C@H]3C(O[C@H]4O[C@H](CO)[C@@H](O)[C@H](O)[C@H]4N)[C@@H](N)C[C@@H](N)[C@@H]3O)[C@@H]2O)[C@H](N)[C@@H](O)[C@@H]1O (some centres undefined)
inactive: [1] 0.0774 | [2] 0.116 | [3] 0.171 | [4] 0.0601 | [5] 0.0937 | [6] 0.0802 | [7] 0.19 | [8] 0.0499

COc1ccc(OC)c(CN2CCN(Cc3ccc(F)cc3)CC2)c1
inactive: [1] 0.102 | [2] 0.0528 | [5] 0.106 | [6] -0.00941

CN1CCN(CCOc2cc(OC3CCOCC3)c3c(Nc4c(Cl)ccc5c4OCO5)ncnc3c2)CC1
inactive: [9] 0.0216 | [10] 0.122 | [11] -0.0387 | [12] 0.0239 | [13] -0.075 | [14] 0.0267 | [15] -0.153 | [16] -0.0864
active: [17] -0.339 | [18] -0.15 | [19] -0.476 | [20] -0.808

C[C@@H]1O[C@H](OC[C@H]2O[C@@H](Oc3c(-c4ccc(O)c(O)c4)oc4cc(O)cc(O)c4c3=O)[C@H](O)[C@@H](O)[C@@H]2O)[C@H](O)[C@H](O)[C@H]1O
inactive: [1] -0.0111 | [2] 0.0513 | [5] 0.125 | [6] 0.094

C[C@H](CCC(=O)O)[C@H]1CC[C@H]2[C@@H]3C(O)CC4=CC(=O)CC[C@]4(C)[C@H]3CC[C@]12C (some centres undefined)
inactive: [1] 0.0418 | [2] -0.00533 | [5] 0.162 | [6] -0.0526

C[n+]1c2cc(N)ccc2cc2ccc(N)cc21
active: [7] -0.404 | 25 µM, library screen: screen2, EWS-FLI1 expression: high (no doxycycline) -4.23 | 25 µM, library screen: screen2, EWS-FLI1 expression: low (doxycycline-induced shRNA knockdown) -2.18
inactive: 0.025 µM, library screen: screen2, EWS-FLI1 expression: high (no doxycycline) 0.0847 | 0.025 µM, library screen: screen2, EWS-FLI1 expression: low (doxycycline-induced shRNA knockdown) 0.099 | [1] 0.0872 | [2] 0.141 | [3] 0.0533 | [4] 0.0413 | [5] 0.0728 | [6] 0.101 | [8] -0.0252

CCCCN1CCC(COC(=O)c2cc(Cl)c(N)c3c2OCCO3)CC1
inactive: [4] -0.0248 | [7] 0.148 | [8] 0.108
active: [3] -0.151

CC[C@H](/C=C/[C@@H](C)[C@H]1CC[C@H]2[C@@H]3CCC4=CC(=O)CC[C@]4(C)[C@H]3CC[C@]12C)C(C)C
inactive: [1] 0.0678 | [2] 0.0569 | [5] 0.0668 | [6] -0.0817

COC(=O)[C@H]1[C@H]2C[C@H]3c4[nH]c5cc(OC)ccc5c4CCN3C[C@H]2C[C@@H](OC(=O)c2cc(OC)c(OC)c(OC)c2)[C@@H]1OC
inactive: [1] 0.121 | [2] 0.17 | [5] 0.195 | [6] 0.313

COc1ccc2c(c1)[C@@]1(C)CCC(=O)C[C@H]1CC2
inactive: [1] 0.0614 | [2] 0.0537 | [5] 0.105 | [6] 0.0269

Clc1ccc(C(c2ccc(Cl)cc2)n2cc[n+](CC(OCc3ccc(Cl)cc3Cl)c3ccc(Cl)cc3Cl)c2)cc1 (centres undefined)
inactive: [3] 0.138 | [4] 0.0728 | [7] 0.0573 | [8] 0.0822

NCCCCCCNS(=O)(=O)c1cccc2c(Cl)cccc12
inactive: [1] 0.066 | [2] 0.0556 | [3] 0.156 | [4] 0.0625 | [5] 0.0432 | [6] 0.0443 | [7] 0.141 | [8] 0.102

NCCCCNS(=O)(=O)c1cccc2c(Cl)cccc12
inactive: [4] 0.0648 | [7] 0.0418 | [8] 0.0582
active: [3] -0.151

COc1ccccc1N1CCN(CCCCNS(=O)(=O)c2cccc3c(N(C)C)cccc23)CC1
inactive: [3] 0.171 | [4] 0.0777 | [7] 0.0423 | [8] 0.0929

O=C(Oc1cc(O)c2c(c1)O[C@H](c1cc(O)c(OC(=O)c3cc(O)c(O)c(O)c3)c3c(O)c(=O)cc(C4Oc5cc(O)cc(O)c5C[C@H]4O)cc13)[C@H](O)C2)c1cc(O)c(O)c(O)c1 (some centres undefined)
inactive: [1] 0.0686 | [2] 0.0559 | [5] 0.0408 | [6] 0.0509

CC12CC[C@](C)(C(=O)O)CC1C1=CC(=O)[C@@H]3C4(C)CC[C@H](OC(=O)CCC(=O)O)C(C)(C)[C@@H]4CCC3(C)[C@]1(C)CC2 (some centres undefined)
inactive: [1] 0.0741 | [2] -0.061 | [5] 0.0857 | [6] -0.0474

CC(=O)OC1CCC2(C)C(CCC3C2CCC2(C)C3CC3OC4(CCC(C)CO4)C(C)C32)C1 (centres undefined)
inactive: [1] 0.0872 | [2] 0.0698 | [5] 0.151 | [6] 0.0624

CC(=O)OC1CCC2(C)C(CCC3C2CC(=O)C2(C)C3CC3OC4(CCC(C)CO4)C(C)C32)C1 (centres undefined)
inactive: [1] 0.0619 | [2] 0.0314 | [5] 0.0226 | [6] 0.0969

COc1ccc(/C=C/C(=O)O)cc1O
inactive: [1] 0.0659 | [2] -0.0174 | [5] 0.0725 | [6] 0.0415

CCCCC(=O)O[C@H]1CC[C@H]2[C@@H]3CCc4cc(O)ccc4[C@H]3CC[C@]12C
inactive: [1] 0.0993 | [2] -0.0254 | [5] 0.16 | [6] 0.0807

C[C@]12CC[C@@H]3c4ccc(O)cc4CC[C@H]3[C@@H]1CC[C@@H]2OC(=O)CCC1CCCC1
inactive: [2] 0.00213 | [5] 0.197 | [6] 0.299
active: [1] -0.302

CCC(=O)O[C@H]1CC[C@H]2[C@@H]3CCc4cc(O)ccc4[C@H]3CC[C@]12C
inactive: [1] 0.0933 | [2] 0.137 | [5] 0.162 | [6] 0.0928

CS(=O)(=O)Nc1ccc([N+](=O)[O-])cc1Oc1ccccc1
inactive: [1] 0.147 | [2] 0.0914 | [3] 0.0788 | [4] -0.000657 | [5] 0.123 | [6] 0.11 | [7] 0.101 | [8] 0.0459

O=[N+]([O-])c1ccc(Oc2ccc(Br)cc2)c(C(O)[P+](=O)O)c1 (centres undefined)
active: [5] -0.289 | 25 µM, library screen: screen1, EWS-FLI1 expression: high (no doxycycline) -0.404
inactive: 0.025 µM, library screen: screen1, EWS-FLI1 expression: high (no doxycycline) 0.0442 | 0.025 µM, library screen: screen1, EWS-FLI1 expression: low (doxycycline-induced shRNA knockdown) 0.0701 | [1] 0.235 | [2] 0.0171 | [6] -0.0253 | 25 µM, library screen: screen1, EWS-FLI1 expression: low (doxycycline-induced shRNA knockdown) -0.0834

O=C(NC(=S)Nc1ncc(Br)cc1Br)c1cccs1
inactive: [1] 0.112 | [2] -0.086 | [5] 0.132 | [6] 0.0575

COc1c(Cl)ccc(Cl)c1C(=O)O
inactive: [1] 0.0938 | [2] 0.128 | [5] 0.0992 | [6] 0.17

CC(=O)O[C@H]1CC[C@]2(C)C3=CC(=O)[C@@]4(C)C(C[C@@H]5OC6(OCC(C)CC6Br)[C@@H](C)[C@@H]54)C3CC[C@H]2C1 (some centres undefined)
inactive: [1] 0.0329 | [2] 0.0911 | [5] 0.172 | [6] 0.139

CC(C)(C)OC(=O)C(C)(N)c1ccc(Cl)cc1 (centres undefined)
inactive: [3] 0.157 | [4] 0.0841 | [7] 0.151 | [8] 0.141

C#Cc1cccc(Nc2ncnc3cc(OCCOC)c(OCCO)cc23)c1
inactive: [9] -0.021 | [10] 0.0228 | [11] -0.00557 | [12] 0.0307 | [13] -0.00846 | [14] 0.063 | [15] 0.0648 | [16] 0.0201 | [17] -0.0295 | [18] 0.0604 | [19] -0.0784 | [20] -0.0862

CCN(CCO)CCCOc1ccc2c(Nc3cc(CC(=O)Nc4cccc(F)c4)[nH]n3)ncnc2c1
inactive: [10] -0.0648 | [12] -0.00388 | [14] -0.0458 | [18] -0.0257 | [20] -0.0482
active: [9] -0.49 | [11] -0.395 | [13] -0.452 | [15] -0.473 | [16] -0.112 | [17] -0.446 | [19] -0.681

O=C(CSc1nc2ccccc2[nH]1)c1ccc(OC(F)F)cc1
inactive: [1] 0.0646 | [2] 0.0338 | [5] 0.169 | [6] -0.104

CN1CCN(CC(=O)N2c3ccccc3Sc3ccccc32)CC1
inactive: [1] 0.172 | [2] 0.134 | [5] 0.173 | [6] 0.343

CNC(=O)c1c(F)cccc1Nc1nc(Nc2cc3c(cc2OC)CCN3C(=O)CN(C)C)nc2[nH]ccc12
active: [11] -0.215 | [13] -0.468 | [15] -0.729 | [16] -0.119 | [17] -0.785 | [18] -0.103 | [19] -1.04 | [20] -0.185
inactive: [9] -0.00474 | [10] 0.0229 | [12] -0.0133 | [14] -0.047

CCOC(=O)C1=C(C)N=C2SC(C)C(=O)N2C1c1ccc(OC)cc1 (centres undefined)
inactive: [1] 0.148 | [2] 0.0319 | [5] 0.107 | [6] 0.0438

NC(C(=O)O)c1cccc(O)c1 (centres undefined)
inactive: [3] 0.144 | [4] 0.0441 | [7] 0.145 | [8] 0.0975

C[C@@H]1CC[C@@]23CCC4(C)[C@@](C=CC5[C@@]6(C)CC[C@H](O)C(C)(C)C6CC[C@]54C)(OC2=O)C3[C@H]1C (some centres undefined)
inactive: [1] 0.00363 | [2] -0.0167 | [5] 0.0828 | [6] -0.0285

COCCOC(=O)C1=C(C)NC(=S)NC1c1ccccc1 (centres undefined)
inactive: [1] 0.0342 | [2] 0.00808 | [5] 0.0869 | [6] 0.0951

— the supplement of paper PMC6089552
